# Measured values published in the supplement of paper PMC4466140.
# Assays:
# Assay in all cases: SPOT peptide array binding signal intensity (averaged, normalized) (arbitrary units (background-subtracted, floor 0; scale differs between SH3 domains)); higher = stronger binding of the SH3 domain to the peptide
# AgAbp1 = target: AgAbp1
# How it was run: (§1)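 SH3 domains from four yeast species were expressed as GST fusions in E. coli BL21(DE3) and purified on glutathione Sepharose. Each was incubated at 10 μg/ml overnight at 4°C in TBS-based blocking buffer on cellulose membranes bearing synthetic 15-mer peptides, in which serines replaced cysteines. Bound protein was detected with anti-GST antibody, an HRP anti-mouse secondary and luminol, then imaged and quantified with Genespotter. The binding signal is the normalized, background-subtracted spot intensity averaged over replicates, in arbitrary units that are not the same from one domain to another.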
# AgBbc1 = target: AgBbc1
# How it was run: as §1
# AgBem1-D1 = target: AgBem1-D1
# How it was run: as §1
# AgBzz1-D1 = target: AgBzz1-D1
# How it was run: as §1
# AgBzz1-D2 = target: AgBzz1-D2
# How it was run: as §1
# AgCyk3 = target: AgCyk3
# How it was run: as §1
# AgFus1 = target: AgFus1
# How it was run: as §1
# AgHof1 = target: AgHof1
# How it was run: as §1
# AgHse1 = target: AgHse1
# How it was run: as §1
# AgLsb1 = target: AgLsb1
# How it was run: as §1
# AgLsb4 = target: AgLsb4
# How it was run: as §1
# AgMyo5 = target: AgMyo5
# How it was run: as §1
# AgNbp2 = target: AgNbp2
# How it was run: as §1
# AgRvs167 = target: AgRvs167
# How it was run: as §1
# AgSho1 = target: AgSho1
# How it was run: as §1
# AgSla1-D1-D2 = target: AgSla1-D1-D2
# How it was run: as §1
# AgSla1-D3 = target: AgSla1-D3
# How it was run: as §1
# CaAbp1-D1 = target: CaAbp1-D1
# How it was run: as §1
# CaAbp1-D2 = target: CaAbp1-D2
# How it was run: as §1
# CaBbc1 = target: CaBbc1
# How it was run: as §1
# CaBem1-D1 = target: CaBem1-D1
# How it was run: as §1
# CaBzz1-D1 = target: CaBzz1-D1
# How it was run: as §1
# CaBzz1-D2 = target: CaBzz1-D2
# How it was run: as §1
# CaCyk3 = target: CaCyk3
# How it was run: as §1
# CaFus1 = target: CaFus1
# How it was run: as §1
# CaHof1 = target: CaHof1
# How it was run: as §1
# CaHse1 = target: CaHse1
# How it was run: as §1
# CaLsb1 = target: CaLsb1
# How it was run: as §1
# CaLsb4 = target: CaLsb4
# How it was run: as §1
# CaMyo5 = target: CaMyo5
# How it was run: as §1
# CaNbp2 = target: CaNbp2
# How it was run: as §1
# CaRvs167 = target: CaRvs167
# How it was run: as §1
# CaRvs167-3 = target: CaRvs167-3
# How it was run: as §1
# CaSho1 = target: CaSho1
# How it was run: as §1
# CaSla1-D1-D2 = target: CaSla1-D1-D2
# How it was run: as §1
# CaSla1-D3 = target: CaSla1-D3
# How it was run: as §1
# ScAbp1 = target: ScAbp1
# How it was run: as §1
# ScBbc1 = target: ScBbc1
# How it was run: as §1
# ScBem1-D1 = target: ScBem1-D1
# How it was run: as §1
# ScBzz1-D1 = target: ScBzz1-D1
# How it was run: as §1
# ScBzz1-D2 = target: ScBzz1-D2
# How it was run: as §1
# ScCyk3 = target: ScCyk3
# How it was run: as §1
# ScFus1 = target: ScFus1
# How it was run: as §1
# ScHof1 = target: ScHof1
# How it was run: as §1
# ScHse1 = target: ScHse1
# How it was run: as §1
# ScLsb1 = target: ScLsb1
# How it was run: as §1
# ScLsb2 = target: ScLsb2
# How it was run: as §1
# ScLsb3 = target: ScLsb3
# How it was run: as §1
# ScLsb4 = target: ScLsb4
# How it was run: as §1
# ScMyo3 = target: ScMyo3
# How it was run: as §1
# ScMyo5 = target: ScMyo5
# How it was run: as §1
# ScNbp2 = target: ScNbp2
# How it was run: as §1
# ScPex13 = target: ScPex13
# How it was run: as §1
# ScRvs167 = target: ScRvs167
# How it was run: as §1
# ScSho1 = target: ScSho1
# How it was run: as §1
# ScSla1-D1-D2 = target: ScSla1-D1-D2
# How it was run: as §1
# ScSla1-D3 = target: ScSla1-D3
# How it was run: as §1
# SpAbp1-D1 = target: SpAbp1-D1
# How it was run: as §1
# SpBbc1 = target: SpBbc1
# How it was run: as §1
# SpBzz1-D1 = target: SpBzz1-D1
# How it was run: as §1
# SpBzz1-D2 = target: SpBzz1-D2
# How it was run: as §1
# SpCyk3 = target: SpCyk3
# How it was run: as §1
# SpHof1 = target: SpHof1
# How it was run: as §1
# SpHof1-2 = target: SpHof1-2
# How it was run: as §1
# SpHof1-3 = target: SpHof1-3
# How it was run: as §1
# SpHse1 = target: SpHse1
# How it was run: as §1
# SpLsb1 = target: SpLsb1
# How it was run: as §1
# SpLsb4 = target: SpLsb4
# How it was run: as §1
# SpMyo1 = target: SpMyo1
# How it was run: as §1
# SpNbp2 = target: SpNbp2
# How it was run: as §1
# SpPex13 = target: SpPex13
# How it was run: as §1
# SpRvs167 = target: SpRvs167
# How it was run: as §1
# SpSla1-D1-D2 = target: SpSla1-D1-D2
# How it was run: as §1
# SpSla1-D3 = target: SpSla1-D3
# How it was run: as §1
binder,measurement,setting,value
KKEKKPPKIPKKVYT,SPOT peptide array binding signal intensity,AgAbp1,2950
same,SPOT peptide array binding signal intensity,AgBbc1,9.5
same,SPOT peptide array binding signal intensity,AgBem1-D1,8
same,SPOT peptide array binding signal intensity,AgBzz1-D1,253
same,SPOT peptide array binding signal intensity,AgBzz1-D2,43
same,SPOT peptide array binding signal intensity,AgCyk3,≤ 0
same,SPOT peptide array binding signal intensity,AgFus1,1
same,SPOT peptide array binding signal intensity,AgHof1,29.2
same,SPOT peptide array binding signal intensity,AgHse1,35.5
same,SPOT peptide array binding signal intensity,AgLsb1,≤ 0
same,SPOT peptide array binding signal intensity,AgLsb4,1.5
same,SPOT peptide array binding signal intensity,AgMyo5,≤ 0
same,SPOT peptide array binding signal intensity,AgNbp2,19
same,SPOT peptide array binding signal intensity,AgRvs167,2.5
same,SPOT peptide array binding signal intensity,AgSho1,5
same,SPOT peptide array binding signal intensity,AgSla1-D1-D2,≤ 0
same,SPOT peptide array binding signal intensity,AgSla1-D3,4.5
same,SPOT peptide array binding signal intensity,CaAbp1-D1,892
same,SPOT peptide array binding signal intensity,CaAbp1-D2,1670
same,SPOT peptide array binding signal intensity,CaBbc1,88.5
same,SPOT peptide array binding signal intensity,CaBem1-D1,28
same,SPOT peptide array binding signal intensity,CaBzz1-D1,1950
same,SPOT peptide array binding signal intensity,CaBzz1-D2,2760
same,SPOT peptide array binding signal intensity,CaCyk3,≤ 0
same,SPOT peptide array binding signal intensity,CaFus1,99
same,SPOT peptide array binding signal intensity,CaHof1,1
same,SPOT peptide array binding signal intensity,CaHse1,110
same,SPOT peptide array binding signal intensity,CaLsb1,0.25
same,SPOT peptide array binding signal intensity,CaLsb4,≤ 0
same,SPOT peptide array binding signal intensity,CaMyo5,1.5
same,SPOT peptide array binding signal intensity,CaNbp2,10
same,SPOT peptide array binding signal intensity,CaRvs167,2
same,SPOT peptide array binding signal intensity,CaRvs167-3,4.5
same,SPOT peptide array binding signal intensity,CaSho1,13
same,SPOT peptide array binding signal intensity,CaSla1-D1-D2,79
same,SPOT peptide array binding signal intensity,CaSla1-D3,≤ 0
same,SPOT peptide array binding signal intensity,ScAbp1,901
same,SPOT peptide array binding signal intensity,ScBbc1,1
same,SPOT peptide array binding signal intensity,ScBem1-D1,16
same,SPOT peptide array binding signal intensity,ScBzz1-D1,98
same,SPOT peptide array binding signal intensity,ScBzz1-D2,9.5
same,SPOT peptide array binding signal intensity,ScCyk3,≤ 0
same,SPOT peptide array binding signal intensity,ScFus1,≤ 0
same,SPOT peptide array binding signal intensity,ScHof1,1.5
same,SPOT peptide array binding signal intensity,ScHse1,91
same,SPOT peptide array binding signal intensity,ScLsb1,4.75
same,SPOT peptide array binding signal intensity,ScLsb2,2
same,SPOT peptide array binding signal intensity,ScLsb3,256
same,SPOT peptide array binding signal intensity,ScLsb4,≤ 0
same,SPOT peptide array binding signal intensity,ScMyo3,≤ 0
same,SPOT peptide array binding signal intensity,ScMyo5,4.25
same,SPOT peptide array binding signal intensity,ScNbp2,2
same,SPOT peptide array binding signal intensity,ScPex13,11
same,SPOT peptide array binding signal intensity,ScRvs167,2
same,SPOT peptide array binding signal intensity,ScSho1,109
same,SPOT peptide array binding signal intensity,ScSla1-D1-D2,10
same,SPOT peptide array binding signal intensity,ScSla1-D3,14.5
same,SPOT peptide array binding signal intensity,SpAbp1-D1,396
same,SPOT peptide array binding signal intensity,SpBbc1,3.5
same,SPOT peptide array binding signal intensity,SpBzz1-D1,158
same,SPOT peptide array binding signal intensity,SpBzz1-D2,0.75
same,SPOT peptide array binding signal intensity,SpCyk3,≤ 0
same,SPOT peptide array binding signal intensity,SpHof1,1.75
same,SPOT peptide array binding signal intensity,SpHof1-2,1
same,SPOT peptide array binding signal intensity,SpHof1-3,6.25
same,SPOT peptide array binding signal intensity,SpHse1,1.5
same,SPOT peptide array binding signal intensity,SpLsb1,55
same,SPOT peptide array binding signal intensity,SpLsb4,≤ 0
same,SPOT peptide array binding signal intensity,SpMyo1,3.25
same,SPOT peptide array binding signal intensity,SpNbp2,≤ 0
same,SPOT peptide array binding signal intensity,SpPex13,≤ 0
same,SPOT peptide array binding signal intensity,SpRvs167,8.33
same,SPOT peptide array binding signal intensity,SpSla1-D1-D2,4
same,SPOT peptide array binding signal intensity,SpSla1-D3,3.5
APPPPPRRATPEKKP,SPOT peptide array binding signal intensity,AgAbp1,79
same,SPOT peptide array binding signal intensity,AgBbc1,202
same,SPOT peptide array binding signal intensity,AgBem1-D1,24.5
same,SPOT peptide array binding signal intensity,AgBzz1-D1,84
same,SPOT peptide array binding signal intensity,AgBzz1-D2,29.5
same,SPOT peptide array binding signal intensity,AgCyk3,≤ 0
same,SPOT peptide array binding signal intensity,AgFus1,≤ 0
same,SPOT peptide array binding signal intensity,AgHof1,0.75
same,SPOT peptide array binding signal intensity,AgHse1,17
same,SPOT peptide array binding signal intensity,AgLsb1,17.5
same,SPOT peptide array binding signal intensity,AgLsb4,192
same,SPOT peptide array binding signal intensity,AgMyo5,4
same,SPOT peptide array binding signal intensity,AgNbp2,≤ 0
same,SPOT peptide array binding signal intensity,AgRvs167,209
same,SPOT peptide array binding signal intensity,AgSho1,1.5
same,SPOT peptide array binding signal intensity,AgSla1-D1-D2,≤ 0
same,SPOT peptide array binding signal intensity,AgSla1-D3,1.5
same,SPOT peptide array binding signal intensity,CaAbp1-D1,62
same,SPOT peptide array binding signal intensity,CaAbp1-D2,58
same,SPOT peptide array binding signal intensity,CaBbc1,368
same,SPOT peptide array binding signal intensity,CaBem1-D1,1
same,SPOT peptide array binding signal intensity,CaBzz1-D1,1050
same,SPOT peptide array binding signal intensity,CaBzz1-D2,156
same,SPOT peptide array binding signal intensity,CaCyk3,18.5
same,SPOT peptide array binding signal intensity,CaFus1,52.5
same,SPOT peptide array binding signal intensity,CaHof1,73
same,SPOT peptide array binding signal intensity,CaHse1,3
same,SPOT peptide array binding signal intensity,CaLsb1,≤ 0
same,SPOT peptide array binding signal intensity,CaLsb4,1860
same,SPOT peptide array binding signal intensity,CaMyo5,2.5
